This is an account of results in the supplement of paper PMC9135407.

Several values for one entry are separate records, joined by “and”; a condition that tells them apart may be missing. Equal values may be shown once. Where a name gives a salt, the structure may show the parent alone. Hit rate of the full screen: of about 5,800 compounds, about 620 (11%) showed activity. The sample holds actives, similar compounds and a random draw of the others, so the mix is not that of the screen. Values without a mark were called inactive.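 The calls were made as follows: active = score above a cut-off or among the top three wells of a plate; in these data no inactive exceeds 0.85.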

The assay deals with primary human hepatic stellate cells (donor 1). In words: scaled lipid accumulation score (0 = DMSO-like, 1 = nortriptyline-like); higher = stronger HSC inactivation (lipid re-accumulation), active = hit call of the paper. The following applies: 48 h.
Where [1] appears, read: library stock concentration: 10 mM.
The mark [2] stands for this setting: library stock concentration: 3.33 mM.
[3] abbreviates: library stock concentration: 1 mM.
Setting [4] is: library stock concentration: 80 uM.
The mark [5] stands for this setting: library stock concentration: 400 uM.
The mark [6] stands for this setting: library stock concentration: 2 mM.

With `C[C@@H]1O[C@@H]1P(=O)(O)O` [Phosphomycin disodium], the “scaled lipid accumulation score” value under setting [1] is at most -0.055.
Consider `C[C@@H]1O[C@@H]1P(=O)(O)O` [Fosfomycin], for which, under setting [1], the “scaled lipid accumulation score” value was at most 0.
Regarding `CCN1C(=CC(C)=O)Sc2ccc(OC)cc21`, the “scaled lipid accumulation score” value reads like this: under setting [2], at most -0.009; under setting [1], at most 0.
As to `CCCCCCCCCCC(C)(C)C(=O)Nc1c(OC)cc(OC)cc1OC`, the “scaled lipid accumulation score” value under setting [1] is 0.164 and ≤ -0.001.
Consider `CC/C=C/C/C=C/C/C=C/C/C=C/CCCCC(=O)OC` [Stearidonic Acid methyl ester], for which the “scaled lipid accumulation score” value under setting [3] was 0.048.
Regarding `O=C(c1cn(Cc2cncn2Cc2ccc(Br)cc2)cc1-c1cccc2ccccc12)N1CCOCC1`, the “scaled lipid accumulation score” value was at most -0.003 under setting [2] and 0.723 under setting [1].
`CNCc1ccc(-c2[nH]c3cc(F)cc4c3c2CCNC4=O)cc1.O=P(O)(O)O`: the “scaled lipid accumulation score” value under setting [1] was 1.47 (active).
Regarding `CNCc1ccc(-c2[nH]c3cc(F)cc4c3c2CCNC4=O)cc1` [Rucaparib], the “scaled lipid accumulation score” value runs as follows: under setting [4], at most 0; under setting [5], at most 0; under setting [6], 0.588.
Take `CNCc1ccc(-c2[nH]c3cc(F)cc4c3c2CCNC4=O)cc1.O=P(O)(O)O` [Rucaparib]: under setting [1], the “scaled lipid accumulation score” value is 1.12 (active).
Regarding `CNCc1ccc(-c2[nH]c3cc(F)cc4c3c2CCNC4=O)cc1`, under setting [2], the “scaled lipid accumulation score” value was 0.213.
`CCCCCCCCCCCCCCCCCCCCCCC(=O)OCC` [Ethyl Tricosanoate]: the “scaled lipid accumulation score” value under setting [3] is at most 0.
In the case of `CCCCCCCCCSCCCCCCCC(=O)O` [9-Thiastearic Acid], under setting [3], the “scaled lipid accumulation score” value is 0.031.
For the compound `CN1CCc2nc(C(=O)N[C@@H]3C[C@@H](C(=O)N(C)C)CC[C@@H]3NC(=O)C(=O)Nc3ccc(Cl)cn3)sc2C1` [Edoxaban], the “scaled lipid accumulation score” value by setting is: under setting [2], at most -0.009; under setting [1], 0.008.
With `CC(=O)N[C@@H](Cc1c[nH]c2ccccc12)C(=O)O` [Acetyltryptophan], the “scaled lipid accumulation score” value under setting [1] is at most 0.
With `COc1cc(C(O)C(=O)O)ccc1O` (stereo not given), the “scaled lipid accumulation score” value under setting [1] is at most -0.036.
Take `c1nc(CC2CCNCC2)c[nH]1` [Immepip dihydrobromide]: the “scaled lipid accumulation score” value under setting [1] is 0.011.
For `CC/C=C/C[C@H](O)/C=C/[C@H]1[C@H](O)CC(=O)[C@@H]1C/C=C\CCCC(=O)O` [17-trans Prostaglandin E3], the “scaled lipid accumulation score” value under setting [3] was at most 0.
For `Cc1cnc(-c2cnc(NCCNc3ccc(C#N)cn3)nc2-c2ccc(Cl)cc2Cl)[nH]1`, the “scaled lipid accumulation score” value is 0.041 under setting [4]; 0.005 under setting [5]; 0.182 under setting [6]; 0.229 under setting [2]; 0.814 under setting [1].
For the compound `Cc1c[nH]c(-c2cnc(NCCNc3ccc(C#N)cn3)nc2-c2ccc(Cl)cc2Cl)n1.Cl`, the “scaled lipid accumulation score” value under setting [1] was 1.08 (active).
Regarding `CCCCC[C@H](O)/C=C/[C@H]1C(=O)C[C@H](O)[C@@H]1C/C=C\CCCC(=O)NC(CO)CO` [Prostaglandin D2 serinol amide], under setting [3], the “scaled lipid accumulation score” value was at most 0.
On to `CCCCC/C=C\C/C=C\C/C=C\CC1OC1CCCC(=O)O` (stereo not given) [5,6-Epoxyeicosatrienoic acid], for which the “scaled lipid accumulation score” value (library stock concentration: 100 uM) was at most -0.021.
On to `CC[C@@H]([C@H](C)O)n1ncn(-c2ccc(N3CCN(c4ccc(OC[C@@H]5CO[C@@](Cn6cncn6)(c6ccc(F)cc6F)C5)cc4)CC3)cc2)c1=O` [Posaconazole] [listing 1 of 2 here], for which the “scaled lipid accumulation score” value under setting [2] was 0.134.
With `CC[C@@H]([C@H](C)O)n1ncn(-c2ccc(N3CCN(c4ccc(OC[C@@H]5CO[C@@](Cn6cncn6)(c6ccc(F)cc6F)C5)cc4)CC3)cc2)c1=O` [Posaconazole] [listing 2 of 2 here], the “scaled lipid accumulation score” value under setting [1] was 0.869 (active).
With `CCC(C)n1ncn(-c2ccc(N3CCN(c4ccc(OCC5COC(Cn6cncn6)(c6ccc(Cl)cc6Cl)O5)cc4)CC3)cc2)c1=O` (stereo not given) [Itraconazole], the “scaled lipid accumulation score” value was at most 0 (library stock concentration: 2.8 mM), 0.492 under setting [2] and 0.522 under setting [1].
Consider `COc1ccc(C(=O)NCc2ccc(OCCN(C)C)cc2)cc1OC`, for which the “scaled lipid accumulation score” value under setting [1] was 0.061 and 0.313.
Still for that read-out and setting: the result for `Cc1cc(C)c(N(Cc2ccccc2)S(=O)(=O)c2ccc(OCCNC(=O)c3cc4ccccc4o3)cc2)c(C(=O)NO)c1` reads at most -0.001.
Take `CN(C)Cc1c(C(=O)NCCOc2ccc(C(=O)NO)cc2)oc2ccccc12`: the “scaled lipid accumulation score” value runs as follows: under setting [2], 0.855 (active); under setting [1], 1.01 (active).
For `CC(/C=C1\SC(=S)N(CC(=O)O)C1=O)=C\c1ccccc1` [Epalrestat], the “scaled lipid accumulation score” value is, setting by setting: under setting [2], at most 0; under setting [1], at most 0.
With `O=C(O)CCCC=CCC1C2CCC(O2)C1CNNC(=O)Nc1ccccc1` (stereo not given), the “scaled lipid accumulation score” value under setting [3] was ≤ 0 and ≤ -0.021.
`O=C(O)[C@]1(O)C[C@@H](O)[C@@H](O)[C@H](O)C1` [Quinic acid]: the “scaled lipid accumulation score” value is at most 0.
With `Cc1c(C(=O)c2ccccc2)c(N)c(-c2ccccc2)n1Cc1ccc(Cl)cc1`, under setting [3], the “scaled lipid accumulation score” value was at most 0.
As for `CCCCCCCCCCCCCCCCCCOC[C@H](COP(=O)([O-])OCC[N+](C)(C)C)OC(C)=O`, the “scaled lipid accumulation score” value under setting [3] was ≤ 0 and ≤ -0.021.
